# Data published in PubChem BioAssay.
# “And” between values parts separate entries of the source, which are not always exact repeats. Equal values may be shown once. The source made the active and inactive calls. Unless noted, how the calls were made is not given here.
# What was measured:
# [1] = compounds altering circadian rhythm period length – cell-based, LOPAC library, luminescence reporter (AID 2774); conditions: circadian reporter cells, at 7 µM, actives lie on both sides;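 further: values are relative to mean of DMSO wells on each plate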
# [2] = test system: Hepatitis C virus NS3 helicase; experiment: blockers of NS3h binding to ssDNA – biochemical, fluorescence polarization, LOPAC1280 library, primary screen (AID 687035; in the data active means inhibition above about 37%); conditions: Purified HCV NS3 helicase, Cy5-dT15 ssDNA binding fluorescence polarization; stronger effect = higher value; concentration not given here
# [3] = compounds altering Cy5-DNA-NS3h complex signal – biochemical, LOPAC1280, artefact control for HCV NS3 helicase inhibitor project (AID 687037); conditions: Cy5-DNA-NS3h complex fluorescence interference counterscreen
# [4] = test system: Aerobactin synthetase IucA (Klebsiella pneumoniae); experiment: inhibition of K. pneumoniae IucA enzyme – biochemical, Tocris library, absorbance (AID 1345561); conditions: purified IucA enzyme assay, absorbance (OD) read-out; stronger effect = lower value;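 tested at 8 µM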;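 further: 100% = enzyme without compound and 0% = no enzyme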
# [5] = viability loss with induced miR-34 in A549 – imaging, A549 dox-inducible miR-34, nuclei and caspase counts, primary screen (AID 1347080;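 active means compounds whose cell count with miR-34 switched on is under 0.7 times the count with it off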); conditions: A549 miR-34 inducible, Hoechst nuclei count, 48 h
# [6] = blockers of cellular phospholipid synthesis – cell-based, LOPAC library, screen 4, primary screen (AID 1347384); conditions: animal cells, phospholipid biosynthesis inhibition screen; at 10 µM
# [7] = galactose survival enhancers in mitochondrial complex I cybrids – cell-based, galactose medium, ATP luminescence, primary screen (AID 1645843;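 active means z-score of at least 1.8 in each of two replicates, scored against plate mean and spread of sample wells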;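 further: positive z means more ATP and so rescue of galactose-driven cybrid death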); conditions: complex I mutant cybrid cells, 72 h, stronger effect = higher value
# [8] = chitosan synthesis blockers in C. neoformans – flow cytometry, Cibacron Brilliant Red staining (AID 1347148); conditions: Cryptococcus neoformans chitosan, stronger effect = lower value; at 10 µM unless noted;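 further: compound exposure lasted three days at 37 degrees C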
# [9] = compounds altering HSF1 focus formation in cells – imaging, Selleck Cancer Library (AID 1347162; in the data active means plate-normalised HSF1 focus index below about 0.46); conditions: human cells, HSF1 nuclear foci imaging, at 10 µM; SSMD: measured here: HSF1 foci SSMD mean; cell count: measured here: cell number; plate-normalised HSF1 focus index: stronger effect = lower value
# [10] = MELAS cybrid and Rieske KO viability enhancers – cell-based, MELAS cybrids, Rieske KO mouse fibroblasts, CellTiter-Glo, primary screen (AID 1508586;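 active means mean z-score across replicates of 1.96 or higher in either the MELAS or the Rieske mutant cell line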;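 further: z relative to plate mean and SD of compound and empty wells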); conditions: low glucose
# [11] = drug combination growth inhibition, ovarian cancer – cell-based, oncology-focused library, rucaparib conditional, profiling panel (AID 1508598;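 active means normalized viability below 100% at a tested concentration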); conditions: patient-derived ovarian cancer cells, CellTiter-Glo viability, 144 h, stronger effect = lower value
# [12] = compounds altering viability of human ES cells (AID 493140); conditions: human embryonic stem cell survival screen; stronger effect = higher value;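 further: cells exposed to compounds for four days before counting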
# [13] = stronger effect = lower value, cell number ratio, induced over uninduced
# [14] = measured here: relative caspase fold change +Dox/-Dox
# [15] = measured here: total cells with miR-34 induction, stronger effect = lower value
# [16] = measured here: total cells without miR-34 induction
# [17] = MELAS cybrid survival, CellTiter-Glo 48 h, stronger effect = higher value
# [18] = Rieske KO mouse fibroblast survival, CellTiter-Glo 72 h
structure (smiles),measurement,setting,value
CC(C)NC[C@H](O)COc1cccc2[nH]ccc12,period change,[1],0.125 h (inactive)
same,inhibition,[2],-2% (inactive)
same,fluorescence ratio (interference),[3],1 (inactive)
same,remaining activity,[4],102% (inactive)
same,fold change,[5]; [13],0.97 (inactive) and 0.927 (inactive)
same,fold change,[5]; [14],1.45 and 1.12
same,cell count,[5]; [15],9970 and 8970
same,cell count,[5]; [16],10300 and 9670
same,outcome,[6],inactive
same,z-score,[7],-0.095 (inactive) and -0.03 (inactive)
O=C1C(SCCO)=C(SCCO)C(=O)c2ccccc21,period change,[1],-0.12 h (inactive)
same,inhibition,[2],-3% (inactive)
same,fluorescence ratio (interference),[3],1 (inactive)
same,remaining activity,[4],112% (inactive)
same,fold change,[5]; [13],1.25 (inactive) and 0.776 (inactive) and 0.848 (inactive)
same,fold change,[5]; [14],0.902 and 1.05 and 1.12
same,cell count,[5]; [15],1490 and 1050 and 1210
same,cell count,[5]; [16],1190 and 1350 and 1420
same,fold fluorescence,[8],6.37 [at 161.1 µM] (inactive)
same,outcome,[6],inactive
same,z-score,[7],-1.04 (inactive) and -0.82 (inactive)
Cn1cc(C2=C(c3ccc(Cl)cc3Cl)C(=O)NC2=O)c2ccccc21,period change,[1],0.025 h (inactive)
same,inhibition,[2],-3% (inactive)
same,fluorescence ratio (interference),[3],1 (inactive)
same,remaining activity,[4],92.7% (inactive)
same,fold change,[5]; [13],0.99 (inactive) and 0.96 (inactive) and 1.01 (inactive)
same,fold change,[5]; [14],1.07 and 0.76 and 0.707
same,cell count,[5]; [15],4090 and 5760 and 2500
same,cell count,[5]; [16],4130 and 6000 and 2470
same,SSMD,[9],1.42
same,cell count,[9],7820
same,plate-normalised HSF1 focus index,[9],1.09 (inactive)
same,outcome,[6],inactive
same,z-score,[10]; [17],-0.394 (inactive)
same,z-score,[10]; [18],0.82
same,viability,"[11]; at 0.000305 µM, OCI-C5x cells, with rucaparib 10 µM, 100% = cells with rucaparib alone",106% (inactive)
same,viability,"[11]; at 0.000305 µM, OCI-C5x cells, without rucaparib",117% (inactive)
same,viability,"[11]; at 0.000305 µM, OCI-P5x cells, with rucaparib 20 µM, 100% = cells with rucaparib alone",102% (inactive)
same,viability,"[11]; at 0.000305 µM, OCI-P5x cells, without rucaparib",103% (inactive)
same,viability,"[11]; at 0.00122 µM, OCI-C5x cells, with rucaparib 10 µM, 100% = cells with rucaparib alone",122% (inactive)
same,viability,"[11]; at 0.00122 µM, OCI-C5x cells, without rucaparib",119% (inactive)
same,viability,"[11]; at 0.00122 µM, OCI-P5x cells, with rucaparib 20 µM, 100% = cells with rucaparib alone",107% (inactive)
same,viability,"[11]; at 0.00122 µM, OCI-P5x cells, without rucaparib",89.9% (active)
same,viability,"[11]; at 0.00488 µM, OCI-C5x cells, with rucaparib 10 µM, 100% = cells with rucaparib alone",117% (inactive)
same,viability,"[11]; at 0.00488 µM, OCI-C5x cells, without rucaparib",114% (inactive)
same,viability,"[11]; at 0.00488 µM, OCI-P5x cells, with rucaparib 20 µM, 100% = cells with rucaparib alone",105% (inactive)
same,viability,"[11]; at 0.00488 µM, OCI-P5x cells, without rucaparib",91.8% (active)
same,viability,"[11]; at 0.0195 µM, OCI-C5x cells, with rucaparib 10 µM, 100% = cells with rucaparib alone",125% (inactive)
same,viability,"[11]; at 0.0195 µM, OCI-C5x cells, without rucaparib",111% (inactive)
same,viability,"[11]; at 0.0195 µM, OCI-P5x cells, with rucaparib 20 µM, 100% = cells with rucaparib alone",98.3% (active)
same,viability,"[11]; at 0.0195 µM, OCI-P5x cells, without rucaparib",89.5% (active)
same,viability,"[11]; at 0.0781 µM, OCI-C5x cells, with rucaparib 10 µM, 100% = cells with rucaparib alone",110% (inactive)
same,viability,"[11]; at 0.0781 µM, OCI-C5x cells, without rucaparib",112% (inactive)
same,viability,"[11]; at 0.0781 µM, OCI-P5x cells, with rucaparib 20 µM, 100% = cells with rucaparib alone",106% (inactive)
same,viability,"[11]; at 0.0781 µM, OCI-P5x cells, without rucaparib",81.9% (active)
same,viability,"[11]; at 0.313 µM, OCI-C5x cells, with rucaparib 10 µM, 100% = cells with rucaparib alone",122% (inactive)
same,viability,"[11]; at 0.313 µM, OCI-C5x cells, without rucaparib",106% (inactive)
same,viability,"[11]; at 0.313 µM, OCI-P5x cells, with rucaparib 20 µM, 100% = cells with rucaparib alone",97.2% (active)
same,viability,"[11]; at 0.313 µM, OCI-P5x cells, without rucaparib",89.8% (active)
same,viability,"[11]; at 1.25 µM, OCI-C5x cells, with rucaparib 10 µM, 100% = cells with rucaparib alone",126% (inactive)
same,viability,"[11]; at 1.25 µM, OCI-C5x cells, without rucaparib",111% (inactive)
same,viability,"[11]; at 1.25 µM, OCI-P5x cells, with rucaparib 20 µM, 100% = cells with rucaparib alone",96.3% (active)
same,viability,"[11]; at 1.25 µM, OCI-P5x cells, without rucaparib",84.5% (active)
same,viability,"[11]; at 5 µM, OCI-C5x cells, with rucaparib 10 µM, 100% = cells with rucaparib alone",114% (inactive)
same,viability,"[11]; at 5 µM, OCI-C5x cells, without rucaparib",120% (inactive)
same,viability,"[11]; at 5 µM, OCI-P5x cells, with rucaparib 20 µM, 100% = cells with rucaparib alone",89.2% (active)
same,viability,"[11]; at 5 µM, OCI-P5x cells, without rucaparib",83.9% (active)
same,z-score,[7],1.59 (inactive) and 0.305 (inactive)
O=C1CCc2c(ccc3ccccc23)O1,remaining activity,[4],100% (inactive)
same,fold change,[5]; [13],0.939 (inactive) and 0.91 (inactive)
same,fold change,[5]; [14],0.854 and 0.797
same,cell count,[5]; [15],5380 and 8760
same,cell count,[5]; [16],5730 and 9620
same,fold fluorescence,[8],3.79 [at 252.2 µM] (inactive)
same,z-score,[7],-0.32 (inactive)
Fc1cccc(/C=N/N=C/c2cccc(F)c2)c1,remaining activity,[4],113% (inactive)
same,fold change,[5]; [13],1.08 (inactive) and 0.921 (inactive)
same,fold change,[5]; [14],1.02 and 0.755
same,cell count,[5]; [15],11300 and 8600
same,cell count,[5]; [16],10400 and 9330
same,outcome,[6],inactive
same,z-score,[7],0.64 (inactive) and 0.415 (inactive)
CCSC(=N)N,period change,[1],0.115 h (inactive)
same,inhibition,[2],-2% (inactive)
same,fluorescence ratio (interference),[3],1 (inactive)
same,remaining activity,[4],116% (inactive)
same,fold change,[5]; [13],1.03 (inactive) and 0.939 (inactive) and 0.949 (inactive)
same,fold change,[5]; [14],0.74 and 0.98 and 1.59
same,cell count,[5]; [15],10300 and 5940 and 9910
same,cell count,[5]; [16],10000 and 6330 and 10400
same,outcome,[6],inactive
same,z-score,[7],0.125 (inactive) and 0.13 (inactive)
NS(=O)(=O)C#Cc1ccccc1,inhibition,[2],0% (inactive)
same,fluorescence ratio (interference),[3],1 (inactive)
same,remaining activity,[4],110% (inactive)
same,fold change,[5]; [13],1.19 (inactive) and 0.967 (inactive) and 1.13 (inactive)
same,fold change,[5]; [14],1.2 and 0.467 and 1.12
same,cell count,[5]; [15],3660 and 6510 and 3430
same,cell count,[5]; [16],3080 and 6730 and 3020
same,outcome,[6],inactive
same,z-score,[10]; [17],-0.62 (inactive)
same,z-score,[10]; [18],-0.117
same,z-score,[7],-1.27 (inactive) and -0.695 (inactive)
Oc1cc2c(cc1O)C(c1ccccc1)CNCC2 (stereo not drawn),period change,[1],0.125 h (inactive)
same,inhibition,[2],-3% (inactive)
same,fluorescence ratio (interference),[3],1 (inactive)
same,remaining activity,[4],113% (inactive)
same,fold change,[5]; [13],0.993 (inactive) and 0.954 (inactive)
same,fold change,[5]; [14],1.37 and 0.889
same,cell count,[5]; [15],10500 and 10200
same,cell count,[5]; [16],10600
same,outcome,[6],inactive
same,z-score,[7],0.58 (inactive) and 0.48 (inactive)
Cc1ccc(O)c(N=Nc2ccccc2)n1,period change,[1],-0.01 h (inactive)
same,inhibition,[2],1% (inactive)
same,fluorescence ratio (interference),[3],0.9 (inactive)
same,remaining activity,[4],110% (inactive)
same,fold change,[5]; [13],0.956 (inactive) and 0.932 (inactive)
same,fold change,[5]; [14],0.751 and 0.659
same,cell count,[5]; [15],10100 and 8850
same,cell count,[5]; [16],10500 and 9490
same,outcome,[6],inactive
same,z-score,[7],1.16 (inactive) and 0.96 (inactive)
CCN(CC)CCOC(=O)c1cc(Cl)c(N)cc1OC,period change,[1],-0.055 h (inactive)
same,inhibition,[2],-6% (inactive)
same,fluorescence ratio (interference),[3],1 (inactive)
same,remaining activity,[4],95% (inactive)
same,fold change,[5]; [13],0.965 (inactive) and 0.955 (inactive)
same,fold change,[5]; [14],1.47 and 1.03
same,cell count,[5]; [15],10500 and 9010
same,cell count,[5]; [16],10800 and 9430
same,outcome,[6],inactive
same,z-score,[7],0.75 (inactive) and 0.1 (inactive)
CC(C)(C)n1nc(-c2ccc(Cl)cc2)c2c(N)ncnc21,survival,[12],53.1 (inactive)
same,remaining activity,[4],92.2% (inactive)
same,fold change,[5]; [13],1.17 (inactive) and 0.851 (inactive) and 0.882 (inactive)
same,fold change,[5]; [14],0.727 and 0.97 and 0.665
same,cell count,[5]; [15],797 and 2420 and 4980
same,cell count,[5]; [16],682 and 2850 and 5640
same,fold fluorescence,[8],4.87 [at 165.7 µM] (inactive)
same,z-score,[10]; [17],0.749 (inactive)
same,z-score,[10]; [18],-0.167
same,z-score,[7],1.28 (inactive)
